# Measured values as given in PubChem BioAssay.
# Assay: binders from COS7 lysate, DM2A8 probe, primary screen, torsin A project, cell lysate, small-molecule microarray, fluorescence 635/667 (AID 1065)
# Conditions: higher = more signal, COS7 lysate expressing mutant human TOR1A
row,SMILES,composite z-score
1,COC(=O)[C@@]1(Cc2ccc(OC)cc2)[C@H]2c3cc(C(=O)N(C)C)n(Cc4cc(C)n(C)n4)c3C[C@H]2CN1C(=O)c1ccccc1,0.221
2,O=C(NCc1ccccc1)[C@]1(Cc2ccccc2)N=C(c2ccc(OCCCO)cc2)O[C@@H]1c1ccccc1,-0.136
3,[N-]=[N+]=NCc1ccccc1[C@H]1OC(c2ccc(OCCCO)cc2)=N[C@@]1(Cc1ccccc1N=[N+]=[N-])C(=O)N1CCCCC1,0.221
4,COCCOC(=O)N1C(=O)[C@@]2(c3ccccc31)[C@H](c1ccc(OCCO)cc1)N1[C@H](c3ccccc3)[C@H](c3ccccc3)OC(=O)[C@H]1[C@@H]2C(=O)NC[C@H](O)c1ccccc1,0.537
5,COc1ccc(C(=O)Nc2ccc3c(c2)[C@]2(O[C@@H](CCO)[C@H]([Si](C)(C)c4ccc(OC)cc4)[C@H]2C)C(=O)N3Cc2ccccc2)cc1,0.203
6,CN(C)C(=O)[C@]1(Cc2ccccc2N=[N+]=[N-])N=C(c2ccc(OCCCO)cc2)O[C@@H]1c1ccccc1CN=[N+]=[N-],0.937
7,COCCOC(=O)N1C(=O)[C@@]2(c3cc(C#Cc4ccc(OC)cc4)ccc31)[C@H](C(=O)N1CCc3cc(OC)c(OC)cc3C1)[C@H]1C(=O)O[C@H](c3ccccc3)[C@H](c3ccccc3)N1[C@@H]2c1ccc(O)cc1,0.613
8,COc1ccc(C#Cc2ccc3c(c2)[C@]2(C(=O)N3)[C@H](C(N)=O)[C@H]3C(=O)O[C@H](c4ccccc4)[C@H](c4ccccc4)N3[C@@H]2c2ccc(O)cc2)cc1,1.1
9,COc1ccc([Si](C)(C)[C@@H]2[C@@H](CCO)O[C@]3(C(=O)N(Cc4ccccc4)c4ccc(N5C(=O)COc6ccccc65)cc43)[C@H]2C)cc1,0.217
10,CC(C)(C)OC(=O)CC[C@@]1(C(=O)N2CCCCC2)N=C(c2ccc(OCCCO)cc2)O[C@@H]1c1ccccc1CN=[N+]=[N-],0.159
11,CC(C)C(CO)N1C(=O)[C@@H]2[C@H]3C(=O)OCC=C[C@H]3OC23C=CCN(CCN2CCOCC2)C(=O)[C@@H]13 (stereo partly specified),-1.13
12,CN1C(=O)C2C=CC(C(O)c3cccc4ccccc34)N(NC(=O)OC(C)(C)C)C2C1=O (stereo unspecified),1.79
13,COCCOC(=O)N1C(=O)[C@@]2(c3cc(C#Cc4ccc(OC)cc4)ccc31)[C@H](C(=O)N1CCc3cc(OC)c(OC)cc3C1)[C@H]1C(=O)O[C@H](c3ccccc3)[C@H](c3ccccc3)N1[C@@H]2c1ccc(OCCO)cc1,0.454
14,CCOC(=O)C1=CC[C@@H](c2ccccc2)N(S(=O)(=O)c2ccc(C)cc2)[C@H]1C=C(C)C,0.644
15,C[N+](C)(C)CCCC[C@@H]1NC(=O)[C@H]2C[C@@H](C(=O)NCCCCCCN)[C@@H](c3cccc(OCCO)c3)N2C1=O,1.85
16,COC(=O)C(CC#Cc1ccc2c(c1)[C@]1(C(=O)N2)[C@H](c2ccc(O)cc2)N2[C@H](c3ccccc3)[C@H](c3ccccc3)OC(=O)[C@H]2[C@@H]1C(N)=O)C(=O)OC,-0.392
17,CCOc1cc(C(O)C2C=CC3C(=O)NC(=O)C3N2Nc2ccccn2)ccc1O (stereo unspecified),0.123
18,C[N+](C)(C)CCCCCCNC(=O)[C@@H]1C[C@@H]2C(=O)NCC(=O)N2[C@@H]1c1cccc(OCCO)c1,0.488
19,O=C1c2ccccc2C(=O)C2CC([C@H]3Oc4ccccc4S(=O)(=O)N4CCC[C@@H]34)=CCC12 (stereo partly specified),-0.0672
20,CCCc1cc2c(n1Cc1ccc(OC)cc1)C(C)C1CN(C(=O)c3ccccc3)C(C)(C(=O)OC)C21 (stereo unspecified),0.575
21,CC(=O)NCCCC[C@@H]1NC(=O)[C@@H]2C[C@H](C(=O)NCCCC[N+](C)(C)C)[C@H](c3cccc(OCCO)c3)N2C1=O,1.05
22,[N-]=[N+]=Nc1ccccc1[C@@H]1OC(c2ccc(OCCCO)cc2)=N[C@]1(CCS(=O)(=O)c1ccccc1)C(=O)NCc1ccccc1,0.599
23,CN(C)CCCC[C@@H]1NC(=O)[C@H]2C[C@@H](C(=O)NCCCCCCNC(=O)CS)[C@@H](c3ccc(O)cc3)N2C1=O,0.576
24,COC(=O)[C@@]1(Cc2ccc(OC)cc2)[C@H]2c3cc(C(=O)N4CCCC4)n(Cc4ccc(C)o4)c3C[C@H]2CN1C(=O)c1ccccc1,-0.0673
25,O=C1N(Cc2ccccc2)c2ccccc2[C@H]2OC(c3ccc(OCCCO)cc3)=N[C@@]12CCS(=O)(=O)c1ccccc1,0.527
26,COCCCNC(=O)[C@]1(Cc2ccccc2)N=C(c2ccc(OCCCO)cc2)O[C@@H]1c1ccccc1N=[N+]=[N-],1.54
